For some assays here: Entries with a potency or affinity are not part of this list.
How the values were obtained:
[1] = target: Protein translocase subunit SecA (Escherichia coli (strain K12)) (UniProt P10408); assay: Assay to Identify E. coli SecA ATPase Inhibitors; format: functional; parameters: scale not given: direction of the effect not stated beside the values; conditions: 30 µM
[2] = target: T1, Ubiquitin-activating enzyme e1, putative (Leishmania donovani (strain BPK282A1)) (UniProt E9BSI1); assay: Leishmania donovani Ubiquitin Activating Enzyme (LdE1); format: functional; parameters: scale not given: direction of the effect not stated beside the values; conditions: 30 µM
T1 sequence (whole entry): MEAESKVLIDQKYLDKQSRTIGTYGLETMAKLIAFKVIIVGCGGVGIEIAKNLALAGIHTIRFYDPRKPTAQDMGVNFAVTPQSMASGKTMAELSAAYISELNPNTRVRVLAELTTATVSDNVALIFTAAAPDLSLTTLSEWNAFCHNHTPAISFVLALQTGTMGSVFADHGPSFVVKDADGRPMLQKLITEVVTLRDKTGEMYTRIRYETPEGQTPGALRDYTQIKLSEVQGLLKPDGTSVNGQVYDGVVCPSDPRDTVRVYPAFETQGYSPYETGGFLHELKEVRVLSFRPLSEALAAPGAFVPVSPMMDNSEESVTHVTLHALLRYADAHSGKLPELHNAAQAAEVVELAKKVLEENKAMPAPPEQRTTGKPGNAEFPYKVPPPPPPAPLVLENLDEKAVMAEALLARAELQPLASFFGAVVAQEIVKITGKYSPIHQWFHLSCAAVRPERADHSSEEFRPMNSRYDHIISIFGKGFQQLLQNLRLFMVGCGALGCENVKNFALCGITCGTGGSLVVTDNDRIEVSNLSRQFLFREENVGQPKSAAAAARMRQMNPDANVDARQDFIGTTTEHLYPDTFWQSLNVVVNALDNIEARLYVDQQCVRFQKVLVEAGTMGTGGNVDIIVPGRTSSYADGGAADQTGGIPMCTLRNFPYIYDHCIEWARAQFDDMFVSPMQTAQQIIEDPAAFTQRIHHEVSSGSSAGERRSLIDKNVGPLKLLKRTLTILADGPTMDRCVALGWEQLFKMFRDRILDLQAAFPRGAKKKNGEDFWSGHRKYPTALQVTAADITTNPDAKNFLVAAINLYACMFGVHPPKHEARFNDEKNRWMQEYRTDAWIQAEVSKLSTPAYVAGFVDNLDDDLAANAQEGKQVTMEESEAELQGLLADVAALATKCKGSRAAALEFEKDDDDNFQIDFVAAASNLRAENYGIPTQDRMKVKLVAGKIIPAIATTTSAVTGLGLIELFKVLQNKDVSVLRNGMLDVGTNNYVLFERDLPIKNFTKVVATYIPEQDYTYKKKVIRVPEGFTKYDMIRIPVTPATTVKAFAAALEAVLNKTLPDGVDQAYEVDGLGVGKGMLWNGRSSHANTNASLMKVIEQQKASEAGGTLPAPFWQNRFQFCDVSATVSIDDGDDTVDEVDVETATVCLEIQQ

[3] = target: T2, Aspartate--tRNA(Asp/Asn) ligase (Mycobacterium tuberculosis (strain ATCC 25618 / H37Rv)) (UniProt P9WFW3); assay: Assay for Asp RNA synthetase-1 from Mycobacterium tuberculosis; format: functional; parameters: scale not given: direction of the effect not stated beside the values; conditions: 30 µM; further: in the data most compounds retested in dose-response had high values
T2 sequence (whole entry): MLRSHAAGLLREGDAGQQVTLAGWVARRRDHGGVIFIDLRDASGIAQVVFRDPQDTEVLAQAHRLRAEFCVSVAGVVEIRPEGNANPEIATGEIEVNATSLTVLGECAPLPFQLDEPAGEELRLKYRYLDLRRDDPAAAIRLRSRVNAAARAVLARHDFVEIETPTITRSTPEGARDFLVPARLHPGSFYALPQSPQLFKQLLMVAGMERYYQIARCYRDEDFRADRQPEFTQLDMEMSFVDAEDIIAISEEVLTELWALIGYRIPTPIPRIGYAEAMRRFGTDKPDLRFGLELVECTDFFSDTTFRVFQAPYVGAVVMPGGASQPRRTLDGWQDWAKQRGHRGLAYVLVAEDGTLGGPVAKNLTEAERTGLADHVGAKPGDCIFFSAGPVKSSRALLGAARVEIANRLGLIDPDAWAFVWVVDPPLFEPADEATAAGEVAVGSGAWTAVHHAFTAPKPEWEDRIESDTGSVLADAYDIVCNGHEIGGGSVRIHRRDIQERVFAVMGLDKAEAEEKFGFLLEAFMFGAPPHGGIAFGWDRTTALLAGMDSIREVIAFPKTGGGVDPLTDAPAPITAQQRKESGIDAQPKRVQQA

[4] = target: AMP-activated protein kinase, AMPK (Homo sapiens) (UniProt P54646+O43741+P54619+Q9UGJ0+Q9Y478+Q13131+Q9UGI9); assay: AMP-dependent Kinase enzyme assay. An in vitro enzyme assay that detects ADP turnover that is directly proportional to AMPK activity. This uses naive AMPK that is activated during the assay with MK-8722; format: functional; parameters: scale not given: direction of the effect not stated beside the values; conditions: 30 µM
[5] = target: Sialic acid-binding Ig-like lectin 9 (Homo sapiens) (UniProt Q9Y336); assay: Hs-Siglec9 ALPHAscreen SOP 20170721; parameters: scale not given: direction of the effect not stated beside the values; conditions: 10 µM
Trypanosoma cruzi = assay: Trypanosoma cruzi phosphomannomutase and mannose-1-phosphate guanylyltransferase assay; format: functional; parameters: scale not given: direction of the effect not stated beside the values; conditions: 10 µM
[6] = target: T3, Arginase-2, mitochondrial (Homo sapiens) (UniProt P78540); assay: in vitro enzyme assay to detect the production of urea directly proportional to the activity of Arginase II; format: functional; parameters: scale not given: in the data most compounds retested in dose-response had high values
T3 sequence (whole entry): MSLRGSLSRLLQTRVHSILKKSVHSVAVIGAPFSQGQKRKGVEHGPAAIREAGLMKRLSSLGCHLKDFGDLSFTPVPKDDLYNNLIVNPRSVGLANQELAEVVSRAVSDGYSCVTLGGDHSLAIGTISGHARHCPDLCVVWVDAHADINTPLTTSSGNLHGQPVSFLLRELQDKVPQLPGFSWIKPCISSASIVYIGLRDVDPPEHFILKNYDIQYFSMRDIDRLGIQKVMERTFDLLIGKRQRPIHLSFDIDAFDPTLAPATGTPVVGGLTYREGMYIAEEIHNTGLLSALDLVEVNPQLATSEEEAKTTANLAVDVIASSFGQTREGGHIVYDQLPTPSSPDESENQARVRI

[7] = target: T4, Proteasome subunit beta (Trypanosoma cruzi) (UniProt O96673); assay: Trypanosoma cruzi proteasome chymotrypsin-like activity (TcProtChymo) assay.; format: functional; parameters: scale not given: in the data most compounds retested in dose-response had high values; conditions: 9.37 µM
T4 sequence (whole entry): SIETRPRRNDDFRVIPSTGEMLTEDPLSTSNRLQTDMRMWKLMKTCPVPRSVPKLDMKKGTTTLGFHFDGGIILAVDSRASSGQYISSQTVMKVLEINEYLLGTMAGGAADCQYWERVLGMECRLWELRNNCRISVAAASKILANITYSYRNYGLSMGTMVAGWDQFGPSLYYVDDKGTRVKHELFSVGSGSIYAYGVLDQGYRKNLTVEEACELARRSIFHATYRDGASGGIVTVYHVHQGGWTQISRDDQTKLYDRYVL

Homo sapiens = organism: Homo sapiens; assay: To identify inhibition of the IFN signalling (Jak-Stat) pathway via expression of an eGFP reporter gene under the control of an IFN-stimulated response element (ISRE) containing MxA promoter.; format: functional; parameters: scale not given: direction of the effect not stated beside the values; conditions: 30 µM
[8] = target: Shiga toxin 2 (Escherichia coli O157:H7) (UniProt P09385+P09386); assay: E. coli 0.157:H7 Shiga Toxin SOP - stx2 screening assay; format: functional; parameters: scale not given: direction of the effect not stated beside the values; conditions: 30 µM
[9] = target: T5, Tyrosyl-tRNA synthetase, putative (Trypanosoma cruzi (strain CL Brener)) (UniProt Q4DSP6); assay: Trypanosoma cruzi tyrosyl tRNA synthetase (TcYRS) _High Tyrosine SOP; format: functional; parameters: scale not given: in the data most compounds retested in dose-response had high values; conditions: 30 µM
T5 sequence (whole entry): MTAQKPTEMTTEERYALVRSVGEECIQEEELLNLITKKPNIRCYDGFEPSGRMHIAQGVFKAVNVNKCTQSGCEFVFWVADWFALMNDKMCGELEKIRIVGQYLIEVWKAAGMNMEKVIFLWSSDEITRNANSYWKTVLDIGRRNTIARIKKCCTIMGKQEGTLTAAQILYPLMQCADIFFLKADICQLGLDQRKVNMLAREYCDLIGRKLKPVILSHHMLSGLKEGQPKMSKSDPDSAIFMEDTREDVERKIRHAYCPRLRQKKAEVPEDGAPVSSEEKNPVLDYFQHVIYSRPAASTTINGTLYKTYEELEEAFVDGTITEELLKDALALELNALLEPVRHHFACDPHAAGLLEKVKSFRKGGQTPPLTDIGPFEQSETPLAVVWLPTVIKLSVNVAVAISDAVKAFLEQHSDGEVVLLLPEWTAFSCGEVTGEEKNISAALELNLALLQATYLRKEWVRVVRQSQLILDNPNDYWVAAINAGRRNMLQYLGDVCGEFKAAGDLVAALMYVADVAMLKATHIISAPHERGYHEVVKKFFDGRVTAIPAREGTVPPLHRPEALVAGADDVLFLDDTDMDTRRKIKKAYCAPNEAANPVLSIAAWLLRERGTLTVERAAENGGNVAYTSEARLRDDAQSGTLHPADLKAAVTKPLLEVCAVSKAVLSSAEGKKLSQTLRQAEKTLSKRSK

[10] = target: T5, Tyrosyl-tRNA synthetase, putative (Trypanosoma cruzi (strain CL Brener)); assay: Trypanosoma cruzi tyrosyl tRNA synthetase (TcYRS) SOP; format: functional; parameters: scale not given: direction of the effect not stated beside the values; conditions: 30 µM
[11] = target: Chromo domain-containing protein 1 (Saccharomyces cerevisiae (strain ATCC 204508 / S288c) (Baker's yeast)) (UniProt P32657); assay: ScCHD-1 Enzyme Inhibition Assay; format: functional; parameters: scale not given: in the data most compounds retested in dose-response had high values; conditions: 30 µM
[12] = target: T6, Methionyl-tRNA synthetase, putative (Leishmania donovani (strain BPK282A1)) (UniProt E9BF75); assay: Leishmania donovani Methionine tRNA synthetase (LdMetRS):v7. Dose response assay; format: functional; parameters: conc 80 nM, time 150 minutes
T6 sequence (whole entry): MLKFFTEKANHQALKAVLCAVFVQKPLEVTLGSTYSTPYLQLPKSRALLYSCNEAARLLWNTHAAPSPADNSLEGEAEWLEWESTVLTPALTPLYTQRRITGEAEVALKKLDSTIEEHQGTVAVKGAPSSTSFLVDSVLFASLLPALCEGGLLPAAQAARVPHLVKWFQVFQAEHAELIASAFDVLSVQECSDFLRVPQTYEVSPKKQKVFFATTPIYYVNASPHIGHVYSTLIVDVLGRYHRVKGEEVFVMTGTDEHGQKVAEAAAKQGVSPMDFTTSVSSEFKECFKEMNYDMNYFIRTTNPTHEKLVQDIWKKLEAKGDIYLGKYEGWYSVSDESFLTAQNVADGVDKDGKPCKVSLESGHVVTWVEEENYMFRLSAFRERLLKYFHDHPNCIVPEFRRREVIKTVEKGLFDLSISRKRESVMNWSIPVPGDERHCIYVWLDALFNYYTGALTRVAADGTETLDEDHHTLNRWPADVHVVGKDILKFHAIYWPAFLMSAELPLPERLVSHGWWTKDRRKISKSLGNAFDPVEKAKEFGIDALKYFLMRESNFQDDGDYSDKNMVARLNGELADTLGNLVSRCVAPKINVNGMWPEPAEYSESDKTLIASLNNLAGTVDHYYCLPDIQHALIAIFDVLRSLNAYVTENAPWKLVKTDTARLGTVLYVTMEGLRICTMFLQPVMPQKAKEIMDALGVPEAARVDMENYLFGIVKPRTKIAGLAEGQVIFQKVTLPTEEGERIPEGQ

Chain of Protein translocase subunit SecA (Escherichia coli (strain K12)) (P10408 whole entry): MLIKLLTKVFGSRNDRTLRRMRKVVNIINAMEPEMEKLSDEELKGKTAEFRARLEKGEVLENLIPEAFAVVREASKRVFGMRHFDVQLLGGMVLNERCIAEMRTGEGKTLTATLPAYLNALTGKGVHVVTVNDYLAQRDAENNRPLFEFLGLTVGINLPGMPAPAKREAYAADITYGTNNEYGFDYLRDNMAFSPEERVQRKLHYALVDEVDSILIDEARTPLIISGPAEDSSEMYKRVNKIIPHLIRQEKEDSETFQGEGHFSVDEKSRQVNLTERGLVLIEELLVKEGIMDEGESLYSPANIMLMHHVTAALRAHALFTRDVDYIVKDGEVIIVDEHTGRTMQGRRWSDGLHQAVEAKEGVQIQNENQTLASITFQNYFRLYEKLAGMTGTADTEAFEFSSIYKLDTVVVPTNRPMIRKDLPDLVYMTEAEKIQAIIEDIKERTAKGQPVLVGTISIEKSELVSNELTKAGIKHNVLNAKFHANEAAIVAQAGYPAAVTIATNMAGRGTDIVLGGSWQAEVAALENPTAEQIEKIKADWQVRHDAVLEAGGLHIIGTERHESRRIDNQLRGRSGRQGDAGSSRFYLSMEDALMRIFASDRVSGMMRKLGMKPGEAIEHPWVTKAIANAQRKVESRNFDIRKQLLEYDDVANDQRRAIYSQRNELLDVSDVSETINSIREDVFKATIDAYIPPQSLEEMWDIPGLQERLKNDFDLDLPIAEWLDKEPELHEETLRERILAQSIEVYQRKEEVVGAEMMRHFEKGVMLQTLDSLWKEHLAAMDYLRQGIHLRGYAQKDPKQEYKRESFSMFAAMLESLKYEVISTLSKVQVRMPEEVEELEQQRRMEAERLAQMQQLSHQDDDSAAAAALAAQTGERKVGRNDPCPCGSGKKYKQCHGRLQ
Chain of Chromo domain-containing protein 1 (Saccharomyces cerevisiae (strain ATCC 204508 / S288c) (Baker's yeast)) (P32657 whole entry, the tested form may be a part): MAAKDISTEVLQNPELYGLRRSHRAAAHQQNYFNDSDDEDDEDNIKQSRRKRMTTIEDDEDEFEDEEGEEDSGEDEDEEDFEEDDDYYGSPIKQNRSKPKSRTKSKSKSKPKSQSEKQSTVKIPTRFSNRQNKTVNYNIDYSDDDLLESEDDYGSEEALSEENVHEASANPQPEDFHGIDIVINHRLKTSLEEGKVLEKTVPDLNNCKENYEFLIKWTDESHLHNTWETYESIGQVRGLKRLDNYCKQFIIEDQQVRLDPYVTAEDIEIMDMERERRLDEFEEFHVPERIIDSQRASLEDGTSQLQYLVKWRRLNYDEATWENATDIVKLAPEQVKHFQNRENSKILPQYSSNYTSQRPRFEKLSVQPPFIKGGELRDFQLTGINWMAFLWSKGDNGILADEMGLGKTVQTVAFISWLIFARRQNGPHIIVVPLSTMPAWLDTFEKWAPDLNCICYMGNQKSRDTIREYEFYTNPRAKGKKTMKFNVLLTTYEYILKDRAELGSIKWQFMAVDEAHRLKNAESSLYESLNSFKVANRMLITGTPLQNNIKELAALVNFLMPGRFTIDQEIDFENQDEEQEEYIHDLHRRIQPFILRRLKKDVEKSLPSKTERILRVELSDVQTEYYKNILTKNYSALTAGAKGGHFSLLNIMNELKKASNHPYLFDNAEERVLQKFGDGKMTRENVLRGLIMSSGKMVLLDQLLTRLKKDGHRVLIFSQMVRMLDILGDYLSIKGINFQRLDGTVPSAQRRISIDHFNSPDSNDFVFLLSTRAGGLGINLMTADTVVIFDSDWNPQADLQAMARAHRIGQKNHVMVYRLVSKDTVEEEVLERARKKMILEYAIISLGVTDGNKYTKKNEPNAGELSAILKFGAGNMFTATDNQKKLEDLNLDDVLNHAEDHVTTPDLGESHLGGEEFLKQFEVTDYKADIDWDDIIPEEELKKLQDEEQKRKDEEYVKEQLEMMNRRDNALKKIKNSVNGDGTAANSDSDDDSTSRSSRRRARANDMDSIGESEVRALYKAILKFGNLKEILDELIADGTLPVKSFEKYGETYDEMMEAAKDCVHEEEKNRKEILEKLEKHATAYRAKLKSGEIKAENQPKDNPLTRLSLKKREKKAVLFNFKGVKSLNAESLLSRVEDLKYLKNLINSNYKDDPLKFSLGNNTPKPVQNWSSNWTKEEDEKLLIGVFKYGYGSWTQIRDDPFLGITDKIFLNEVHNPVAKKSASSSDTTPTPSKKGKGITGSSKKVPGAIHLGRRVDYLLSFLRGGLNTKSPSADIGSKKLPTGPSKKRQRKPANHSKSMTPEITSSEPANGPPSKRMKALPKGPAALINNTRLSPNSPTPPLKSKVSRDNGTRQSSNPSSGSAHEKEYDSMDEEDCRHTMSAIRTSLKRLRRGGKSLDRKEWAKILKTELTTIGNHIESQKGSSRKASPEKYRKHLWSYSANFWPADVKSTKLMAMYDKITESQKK
Chain of Sialic acid-binding Ig-like lectin 9 (Homo sapiens) (Q9Y336 whole entry): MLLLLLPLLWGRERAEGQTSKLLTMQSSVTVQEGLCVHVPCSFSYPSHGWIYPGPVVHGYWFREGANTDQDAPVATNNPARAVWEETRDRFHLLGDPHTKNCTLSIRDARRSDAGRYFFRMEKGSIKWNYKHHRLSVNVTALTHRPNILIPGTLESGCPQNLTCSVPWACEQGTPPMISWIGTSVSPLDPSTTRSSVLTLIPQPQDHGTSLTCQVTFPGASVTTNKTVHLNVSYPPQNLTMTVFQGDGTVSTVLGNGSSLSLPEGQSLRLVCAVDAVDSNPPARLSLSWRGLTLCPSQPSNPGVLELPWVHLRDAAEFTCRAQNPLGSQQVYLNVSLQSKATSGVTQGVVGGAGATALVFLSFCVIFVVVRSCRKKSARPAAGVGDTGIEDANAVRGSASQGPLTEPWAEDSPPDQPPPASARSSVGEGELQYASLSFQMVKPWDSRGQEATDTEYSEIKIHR

Work on `O=C(c1cnn2c1OCCC2)N1CCC2(CC1)OCCO2` yielded a Percent Effect [1] of -0.752%, a Percent Effect [2] of 2.6% and a Percent Effect [3] of -2.99%. For the same molecule, the Percent Effect [4] was 3.51%, the Percent Effect [5] was 6.26% and the Percent Effect (Trypanosoma cruzi) was -6.02%. It also gave a Percent Effect ([6]; 33.3 µM) of -1.94%, a Percent Effect [7] of 7.49% and a Percent Effect (Homo sapiens) of 14.6%. For the same molecule, the Percent Effect [8] was 4.26%, the Percent Effect [9] was 6.35% and the Percent Effect [10] was 11.5%. For the same molecule, the Percent Effect [11] was -7.54%.

With `Cc1ccc(N2CCC3(CN(CCO)CCC3(F)F)C2)nn1` (centres undefined) the PXC50 ([12]; MAX_EFFECT 9.719626168) was less than 4 and the PXC50 ([12]; MAX_EFFECT 11.33786848) was less than 4.

For `O=C1CSC(c2ccc(O)c(Cl)c2)c2c(n(C3CCOCC3)[nH]c2=O)N1` (centres undefined), the Percent Effect [1] was -3.7%, the Percent Effect [2] was 20% and the Percent Effect [3] was -0.726%. It also gave a Percent Effect [4] of 0.0426%, a Percent Effect [5] of 4.6% and a Percent Effect (Trypanosoma cruzi) of 2.36%. The Percent Effect ([6]; 30 µM) was 4.87%, the Percent Effect ([6]; 33.3 µM) was -14.3% and the Percent Effect [7] was 8.87%. It also gave a Percent Effect (Homo sapiens) of 8.4%, a Percent Effect [8] of -12.7% and a Percent Effect [9] of 9.52%. For the same molecule, the Percent Effect [10] was 17.9% and the Percent Effect [11] was -15.1%.

— ChEMBL document CHEMBL3988442, “University of Dundee, Small-Polar-MMV Screening Library” (2021)
